In PubChem BioAssay (NCI):
The panel holds about 83,000 compounds, 20% with a hit somewhere; the sample as a whole holds those more often.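 Results are percent growth after 48 hours of single-concentration exposure. 100 means growth as in untreated cells, lower positive values show inhibition; negative values down to -100 show cell death.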 Unmarked numbers belong to inactive results. Active and inactive are the calls of the source. Rule for the calls: active = growth percent below 10; inactive = the rest.

Legend:
Assay in all cases: NCI-60 one-dose screen, 48 h (100 = growth as untreated, 0 = no growth, -100 = all killed)
SR leukemia = settings: 10 µM
RPMI-8226 leukemia = settings: 10 µM
OVCAR-8 ovarian = settings: 10 µM
OVCAR-5 ovarian = settings: 10 µM
OVCAR-4 ovarian = settings: 10 µM
SK-OV-3 ovarian = settings: 10 µM
IGROV1 ovarian = settings: 10 µM
OVCAR-3 ovarian = settings: 10 µM
HS 578T breast = settings: 10 µM
NCI/ADR-RES ovarian = settings: 10 µM
T-47D breast = settings: 10 µM
BT-549 breast = settings: 10 µM
MDA-MB-435 melanoma = settings: 10 µM
SW-620 colon = settings: 10 µM
MCF7 breast = system: MCF7 breast
HCT-116 colon = settings: 10 µM
HCC-2998 colon = settings: 10 µM
KM12 colon = settings: 10 µM

Row | SMILES | growth (SR leukemia) | growth (RPMI-8226 leukemia) | growth (OVCAR-8 ovarian) | growth (OVCAR-5 ovarian) | growth (OVCAR-4 ovarian) | growth (SK-OV-3 ovarian) | growth (IGROV1 ovarian) | growth (OVCAR-3 ovarian) | growth (HS 578T breast) | growth (NCI/ADR-RES ovarian) | growth (T-47D breast) | growth (BT-549 breast) | growth (MDA-MB-435 melanoma) | growth (SW-620 colon) | growth (MCF7 breast; 10 µM unless noted) | growth (HCT-116 colon) | growth (HCC-2998 colon) | growth (KM12 colon) | growth (MCF7 breast; 10 µM) | growth (MCF7 breast; 100 µM)
1 | N=c1c(C(=O)OCc2ccccc2)ncc(CCl)n1O | 82.6% | 76.8% | 101% | 103% | 91.3% | 107% | 95% | 99.1% | 114% | 105% | 93.9% | 80.6% | 96.1% | 86.9% | 91.9% | 78.3% | 104% | 102% | – | –
2 | Cc1nc2ccccc2c2nnc(SCC(=O)N(Cc3ccccc3)c3ccccc3)n12 | 67.6% | 78.8% | 100% | 95% | 91.7% | 93.8% | 71.6% | 93.4% | 93.9% | 96.1% | 76.4% | 87.2% | 96% | 93.5% | 102% | 43.1% | 110% | 129% | – | –
3 | c1cc2cccc3c4cccc5cccc(c(c1)c23)c54 | 108% | 113% | 112% | 106% | 95.5% | 94.1% | 125% | 108% | 112% | 108% | 90.2% | 104% | 111% | 108% | 84% | 103% | 96.7% | – | – | –
4 | CCOc1ccc2[nH]c(=S)sc2c1 | 97.7% | 97.1% | 96.4% | 97.6% | 108% | 105% | 88.5% | 117% | 96% | 104% | 94.5% | 107% | 99.3% | 102% | 102% | 105% | 97.9% | 116% | – | –
5 | C=CCNc1ccccc1 | 96.9% | 92.8% | 107% | 106% | 94% | 101% | 115% | 116% | 110% | 114% | 103% | 99% | 119% | 106% | 87.4% | 92.4% | – | – | – | –
6 | C#CC(C(C)C)N(CCO)CCCC (stereo unspecified) | 101% | 101% | 105% | 92.4% | 101% | 106% | 115% | 111% | 102% | 110% | 100% | 112% | 98.6% | 107% | 93.9% | 104% | 111% | 109% | – | –
7 | O=C(NN=C1CCCCC1)C(=O)NN=C1CCCCC1 | 83.7% | 99.6% | 100% | 105% | 115% | 101% | 127% | 123% | 115% | 114% | 99.7% | 100% | 117% | 117% | 92.5% | 106% | 113% | 105% | – | –
8 | O=C(O)CCC(=O)OC(C1CO1)C(OC(=O)CCC(=O)O)C1CO1 (stereo unspecified) | 101% | 90.4% | 95.9% | 93.4% | 107% | 96.8% | 110% | 103% | 113% | 109% | 94% | 108% | 103% | 106% | 90.6% | 99.2% | 108% | – | – | –
9 | C=C1CC/C=C(\C)C(=O)C[C@@H]2[C@@H]1CC2(C)C | 95.7% | 68.3% | 98.1% | 108% | 110% | 101% | 11.4% | 96.7% | 122% | 115% | 94.6% | 105% | 115% | 119% | – | – | 98.1% | 109% | 101% | -72% (active)
10 | O=c1cc(-c2ccccc2)oc2c1ccc1ccccc12 | 67.3% | 77.8% | 82.3% | 96% | 93.6% | 88.2% | 94.1% | 107% | 97.8% | 82.6% | 72% | 97.6% | 88.6% | 99.2% | 67.3% | 85.5% | 98.8% | 98.8% | – | –
11 | C[C@@H](c1ccccc1)[C@@H](C(=O)O)c1ccccc1 | 105% | 99.7% | 98.2% | 105% | 94.7% | 100% | 111% | 104% | 110% | 105% | 101% | 97.6% | 104% | 103% | 93.4% | 102% | – | – | – | –
12 | CCCCCC(C)(CC(=O)O)CC(=O)O | 94.1% | 119% | 103% | 97.4% | 104% | 114% | 110% | 126% | 107% | 119% | 104% | 113% | 107% | 106% | 90% | 112% | 113% | – | – | –
13 | O=C1C[C@H](c2ccccc2)[C@H](c2ccccc2)C1 | 99.2% | 83.2% | 109% | 95.8% | 105% | 102% | 112% | 118% | 112% | 106% | 99.1% | 93.7% | 108% | 109% | 99.1% | 99.1% | 104% | 115% | – | –
14 | Cc1cc(N)ccc1-c1ccc(N)cc1C | 95.2% | 108% | 90.7% | 98.4% | 108% | 96.4% | 104% | 99.8% | 90.4% | 92.5% | 98.1% | 92.3% | 102% | 101% | 104% | 105% | 88.4% | 99.7% | – | –
15 | CCN(CC)CCCC(C)Nc1ccnc(/C=C/c2ccc(Cl)cc2)c1 (stereo unspecified) | -19% (active) | -26.3% (active) | 14.8% | 47.1% | 15.4% | 72.8% | 41.2% | 26.5% | 47.1% | 56.1% | -4.4% (active) | 29.1% | -53.4% (active) | -53.2% (active) | -26.6% (active) | -10.5% (active) | -23.6% (active) | – | – | –
16 | CC1CCCC(CC(N)=O)CC1 (stereo unspecified) | 94.7% | 88.8% | 89% | 104% | 108% | 107% | 114% | 102% | 107% | 105% | 101% | 116% | 104% | 105% | 103% | 98.4% | 102% | 107% | – | –
17 | O=S(=O)(O)c1cc(O)c2c(N=Cc3ccccc3O)c(S(=O)(=O)O)ccc2c1 | 95.1% | 97.5% | 105% | 103% | 109% | 103% | 88.4% | 105% | 103% | 104% | 106% | 101% | 109% | 103% | 104% | 98.4% | 102% | 103% | – | –
18 | Cc1ccc(C(=O)N/N=C/c2ccc3c(c2)OCO3)cc1 | 78% | 94.3% | 102% | 103% | 99.5% | 93.4% | 105% | 116% | 115% | 91.3% | 94.7% | 107% | 92.7% | 106% | 103% | 92.4% | 96% | 82.1% | – | –
